In PubChem BioAssay AID1159580 (chemical genetic matrix, 2015):
Among all 5,500 compounds or so, about 2,000 (36%) were called active. Another 18% or so got no clear call; they are omitted. This is one part of the list. Values without a mark were called inactive. No stated cut-off is given here; in the data, active means normalized growth mostly below about 0.91 (no sharp cut-off); inconclusive means no clear call, values can overlap the other calls; inactive means mostly above about 0.92.

Assay: chemical genetic growth profiling, strain panel (AID 1159580);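 further: tested at 20 µM; growth read once vehicle control cultures reached saturation at 30 °C; 1 = growth at the plate median or of vehicle wells; lower values mean less growth of the strain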
Settings: S. cerevisiae deletion strains, growth OD
[1] = locus YDL101C, strain DUN1, hits give low values
[2] = locus YHR030C, strain SLT2, hits give low values

CCCCCCCCCCCCSc1nnc(N)s1
normalized growth (locus YAL013W, strain DEP1, hits give low values): 1.01 | normalized growth (locus YBR229C, strain ROT2, hits give low values): 0.994 | normalized growth [1]: 1.05 | normalized growth (locus YDR150W, strain NUM1, hits give low values): 1.01 | normalized growth (locus YEL061C, strain CIN8, hits give low values): 1 | normalized growth (locus YGR078C, strain PAC10, hits give low values): 0.999 | normalized growth (locus YGR229C, strain SMI1, hits give low values): 0.977 | normalized growth [2]: 0.964 | normalized growth (locus YHR087W, strain rtc3, hits give low values): 1.02 | normalized growth (locus YJL187C, strain SWE1, hits give low values): 0.995 | normalized growth (locus YJR043C, strain POL32, hits give low values): 0.984 | normalized growth (locus YJR075W, strain HOC1, hits give low values): 1.01 | normalized growth (locus YLR039C, strain RIC1, hits give low values): 0.981 | normalized growth (locus YLR058C, strain SHM2 (second series), hits give low values): 0.991 | normalized growth (locus YLR085C, strain ARP6, hits give low values): 0.953 | normalized growth (locus YLR262C, strain YPT6, hits give low values): 1 | normalized growth (locus YML094W, strain GIM5, hits give low values): 1.12 | normalized growth (locus YMR219W, strain ESC1, hits give low values): 0.996 | normalized growth (locus YMR263W, strain SAP30, hits give low values): 0.968 | normalized growth (locus YMR307W, strain GAS1, hits give low values): 0.933 | normalized growth (locus YNL153C, strain GIM3, hits give low values): 1.02 | normalized growth (locus YNL298W, strain CLA4 (second series), hits give low values): 0.976 | normalized growth (locus YNL322C, strain KRE1, hits give low values): 0.983 | normalized growth (locus YNR030W, strain Alg12, hits give low values): 1.02 | normalized growth (locus YPL055C, strain LGE1, hits give low values): 1.02 | normalized growth (locus YPL241C, strain CIN2, hits give low values): 0.978 | normalized growth (locus YPR135W, strain CTF4, hits give low values): 1.21

CCCCCCCCCCCCSc1ncn[nH]1
normalized growth (locus YAR019C, strain CDC15, hits give low values): 0.985 | normalized growth (locus YBL105C, strain PKC1, hits give low values): 0.976 | normalized growth (locus YBR135W, strain CKS1, hits give low values): 0.968 | normalized growth (locus YBR136W, strain MEC1, hits give low values): 0.973 | normalized growth (locus YBR160W, strain CDC28, hits give low values): 0.971 | normalized growth (locus YDL017W, strain CDC7, hits give low values): 0.977 | normalized growth (locus YDL028C, strain MPS1, hits give low values): 0.976 | normalized growth [1]: 0.975 | normalized growth (locus YDL108W, strain KIN28, hits give low values): 0.969 | normalized growth (locus YDL132W, strain cdc53, hits give low values): 0.976 | normalized growth (locus YDL214C, strain PRR2, hits give low values): 0.735 | normalized growth (locus YDR052C, strain DBF4, hits give low values): 0.975 | normalized growth (locus YDR054C, strain cdc34, hits give low values): 0.98 | normalized growth (locus YDR226W, strain ADK1, hits give low values): 0.968 | normalized growth (locus YDR477W, strain SNF1, hits give low values): 0.734 | normalized growth (locus YER123W, strain YCK3, hits give low values): 0.645 | normalized growth (locus YER133W, strain GLC7, hits give low values): 0.88 | normalized growth (locus YFL009W, strain cdc4, hits give low values): 0.971 | normalized growth (locus YFL029C, strain CAK1, hits give low values): 0.981 | normalized growth (locus YFR003C, strain YPI1, hits give low values): 0.977 | normalized growth (locus YFR019W, strain FAB1, hits give low values): 0.443 (active) | normalized growth (locus YFR028C, strain CDC14, hits give low values): 0.977 | normalized growth (locus YGR040W, strain KSS1, hits give low values): 0.817 | normalized growth (locus YGR052W, strain FMP48, hits give low values): 0.511 (active) | normalized growth (locus YGR092W, strain DBF2, hits give low values): 0.595 | normalized growth [2]: 0.135 (active) | normalized growth (locus YHR079C, strain IRE1, hits give low values): 0.254 (active) | normalized growth (locus YHR082C, strain KSP1, hits give low values): 0.209 (active) | normalized growth (locus YHR205W, strain SCH9, hits give low values): 0.294 (active) | normalized growth (locus YIL147C, strain SLN1, hits give low values): 0.978 | normalized growth (locus YJL095W, strain BCK1, hits give low values): 0.279 (active) | normalized growth (locus YJL128C, strain PBS2, hits give low values): 0.939 | normalized growth (locus YJL157C, strain FAR1, hits give low values): 0.728 | normalized growth (locus YJR016C, strain ILV3, hits give low values): 0.975 | normalized growth (locus YJR066W, strain TOR1 (second series), hits give low values): 0.738 | normalized growth (locus YJR066W, strain TOR1, hits give low values): 0.297 (active) | normalized growth (locus YKL048C, strain ELM1, hits give low values): 0.821 | normalized growth (locus YKL067W, strain YNK1, hits give low values): 0.85 | normalized growth (locus YKL193C, strain SDS22, hits give low values): 0.976 | normalized growth (locus YKL203C, strain TOR2, hits give low values): 0.731 | normalized growth (locus YLR113W, strain HOG1, hits give low values): 0.479 (active) | normalized growth (locus YLR133W, strain CKI1, hits give low values): 0.566 (active) | normalized growth (locus YLR403W, strain SFP1, hits give low values): 0.447 (active) | normalized growth (locus YML070W, strain DAK1, hits give low values): 0.789 | normalized growth (locus YMR001C, strain CDC5, hits give low values): 0.976 | normalized growth (locus YMR205C, strain PFK2 (second series), hits give low values): 0.771 | normalized growth (locus YMR277W, strain FCP1, hits give low values): 0.975 | normalized growth (locus YNL006W, strain LST8, hits give low values): 0.986 | normalized growth (locus YNL020C, strain ARK1, hits give low values): 0.523 (active) | normalized growth (locus YNL161W, strain CBK1, hits give low values): 0.981 | normalized growth (locus YNL183C, strain NPR1, hits give low values): 0.444 (active) | normalized growth (locus YNL207W, strain RIO2, hits give low values): 0.978 | normalized growth (locus YNL222W, strain SSU72, hits give low values): 0.972 | normalized growth (locus YNL307C, strain MCK1 (second series), hits give low values): 0.478 (active) | normalized growth (locus YOL078W, strain AVO1, hits give low values): 0.973 | normalized growth (locus YOL136C, strain PFK27, hits give low values): 0.723 | normalized growth (locus YOR061W, strain CKA2, hits give low values): 0.84 | normalized growth (locus YOR119C, strain RIO1, hits give low values): 0.655 | normalized growth (locus YOR231W, strain MKK1, hits give low values): 0.439 (active) | normalized growth (locus YOR329C, strain SCD5, hits give low values): 0.984 | normalized growth (locus YPL031C, strain PHO85, hits give low values): 0.542 (active) | normalized growth (locus YPL153C, strain RAD53, hits give low values): 0.556 (active) | normalized growth (locus YPL204W, strain HRR25, hits give low values): 0.556 (active) | normalized growth (locus YPL209C, strain IPL1, hits give low values): 0.982 | normalized growth (locus YPL256C, strain CLN2, hits give low values): 0.318 (active) | normalized growth (locus YPR025C, strain CCL1, hits give low values): 0.972 | normalized growth (locus YPR106W, strain ISR1, hits give low values): 0.991 | normalized growth (locus YPR111W, strain DBF20, hits give low values): 0.973 | normalized growth (strain NNK1, hits give low values): 0.983 | normalized growth (strain TSCII, hits give low values): 0.975
